Assay outcomes from PubChem.
ANO1 activ: activators or potentiators of mouse TMEM16A chloride channel; 0.3% of 340,000 active; Q8BHY3; HEK293 TMEM16A/YFP-H148Q/I152L, iodide quench fluorescence; active compounds read low; B-score at 10 µM; AID 623877;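 active means fluorescence-ratio B-score plate-corrected deviation score at least 3 library SD below zero, with starting fluorescence score within 5 deviations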;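 further: channel opened by trigger with iodide after compound preincubation; score built on the fluorescence ratio of max minus min over baseline; more negative score means more quench and so TMEM16A activation or potentiation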
CHT inh: inhibits the human high affinity choline transporter; CHT-expressing cells, membrane potential dye, choline response; active compounds read low; B-score at 10 µM; 0.86% of 310,000 active; AID 488975; Q9GZV3;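 active means B-score over 3 SD under the library average, and starting fluorescence ratio not unusually high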;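 further: choline stimulus applied at its EC90 after an EC20 pre-addition; B-score computed on integrated fluorescence ratio after choline addition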
Target sequence (Q9GZV3 whole entry, looked up): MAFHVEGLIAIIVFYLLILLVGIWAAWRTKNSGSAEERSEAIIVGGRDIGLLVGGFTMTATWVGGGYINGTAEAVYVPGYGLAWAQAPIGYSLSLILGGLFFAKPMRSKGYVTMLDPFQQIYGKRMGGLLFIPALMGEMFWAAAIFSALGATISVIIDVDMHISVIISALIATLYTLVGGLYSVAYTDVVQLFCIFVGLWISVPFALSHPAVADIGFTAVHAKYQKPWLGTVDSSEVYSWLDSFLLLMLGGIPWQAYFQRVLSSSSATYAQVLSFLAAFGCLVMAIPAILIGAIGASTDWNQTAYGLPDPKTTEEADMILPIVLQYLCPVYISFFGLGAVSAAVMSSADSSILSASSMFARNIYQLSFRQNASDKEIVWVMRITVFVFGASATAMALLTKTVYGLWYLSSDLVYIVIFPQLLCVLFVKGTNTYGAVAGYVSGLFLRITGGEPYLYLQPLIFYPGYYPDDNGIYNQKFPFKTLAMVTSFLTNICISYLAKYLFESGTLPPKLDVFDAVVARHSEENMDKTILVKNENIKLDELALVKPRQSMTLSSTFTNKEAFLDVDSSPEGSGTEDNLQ
TMEM16A inh: blocks the mouse calcium-activated chloride channel TMEM16A. Q8BHY3. 1.2% of 310,000 active. normalized B-score (activity score, 25-100; higher = stronger inhibition) at 10 µM. AID 588511. HEK293 TMEM16A/YFP iodide influx fluorescence, ionomycin;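 active means ratio plate-corrected score three or more library SD toward inhibition, starting fluorescence score within five deviations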;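 further: score derived from kinetic fluorescence span divided by baseline fluorescence per well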
CHT PAM: allosterically activates the human high affinity choline transporter | Q9GZV3 | CHT-expressing cells, membrane potential dye, choline EC20; active compounds read high; LV-AA mutant CHT in HEK293 cells | B-score at 10 µM | 0.49% of 310,000 active | AID 488977;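 active means initial fluorescence not abnormally high and integrated response B-score, plate-corrected, over 3 SD above library mean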
CHT block conf: confirmation of human choline transporter CHT inhibitors; 70% of 2,400 active; CHT-expressing cells, choline membrane potential dye; LV-to-AA substituted CHT, HEK293 cells; shares compounds with CHT inh; CHT activity remaining % of control (active compounds read low), % at 10 µM;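 active means choline transporter activity left, mean of duplicates at 10 µM, below buffer-only control mean minus 3 SD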;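 further: depolarization triggered by choline at its EC90 following an EC20 pre-addition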
HEK293 MPD ctr: counter-screen for CHT inhibitors: effect in parental HEK293 cells; shares compounds with CHT inh; membrane potential dye, choline response; active = decrease or increase beyond buffer ±3SD; membrane potential ratio readout (active if shifted either direction beyond buffer ±3SD; no single direction) at 10 µM; 4% of 2,400 active; AID 493222;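 further: parental cells lack the transporter so any hit is non-specific; ratio is peak minus trough fluorescence over baseline after EC90 choline challenge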
Numbers stand for hits; i = inactive; nt = no result given. Rows were chosen to be rich in hits. Some 2.4% of all compounds tested hit in one or more screens of this group.

SMILES	ANO1 activ	CHT inh	TMEM16A inh	CHT PAM	CHT block conf	HEK293 MPD ctr
Cc1ccc(S(=O)(=O)/N=C2\C=C(Nc3cccc(C(=O)O)c3)C(=O)c3ccccc32)cc1	i	-5.91	25	i	41.1%	2.51
N#C/C(=C\c1ccc(-c2cccc(C(F)(F)F)c2)o1)C(=O)Nn1cnnc1	i	i	i	i	nt	nt
CCOc1ccccc1NC(=O)c1cc(-c2ccncc2)nc2c(Cl)cccc12	i	nt	nt	nt	nt	nt
CN1CCN(S(=O)(=O)c2cccc(C(=O)Nc3ccc(Br)cc3Br)c2)CC1	i	-10.4	i	i	8.7%	i
Cc1ccc(S(=O)(=O)NCc2ccc(C(=O)N3CCN(c4ccccc4)CC3)cc2)cc1	i	i	i	i	nt	nt
O=C(CCC1CCCN(c2ncccn2)C1)NCc1ccc(F)c(F)c1 (stereo not given)	i	-5.78	i	i	63.9%	i
O=C(CCCc1ccccc1)Nc1ccnn1C1CCN(Cc2ccc(Cl)cc2)CC1	i	i	i	i	nt	nt
CC1=C(C(=O)OC(C)C)C(c2ccccc2)NC(=O)N1C (stereo not given)	i	i	i	i	nt	nt
Cc1ccc2[nH]c(C(=O)O)c(NC(=O)[C@@H]3C[C@@H]3c3ccccc3)c2c1	i	-5	i	i	i	i
O=C(Nc1ccccc1)c1ccc(=O)[nH]n1	i	i	i	i	nt	nt
CC(NC(=O)CCCc1c[nH]c2ccccc12)c1ccc(F)cc1 (stereo not given)	i	i	i	i	nt	nt
CC1CCC(NC(=O)c2cccc(S(=O)(=O)NCc3ccccc3)c2)CC1 (stereo not given)	i	-14.8	i	i	35.8%	i
Cc1[nH]n(-c2ccc(Cl)cc2)c(=O)c1C(=O)c1ccccc1	i	-11	i	i	i	i
CCN(CC)CCCNC(=O)c1cn(CC)c2ccc(S(=O)(=O)N3CCc4ccccc4C3)cc2c1=O	i	-12	i	i	15%	i
CCOc1ccc(CCNC(=O)c2cccc3c2C(=O)N(CCOC)C3)cc1OCC	i	i	i	i	nt	nt
CC(C)Sc1nc2ccc(Br)cc2[nH]1	i	-5.5	i	i	i	i
O=C(c1c[nH]c2ccc(S(=O)(=O)N3CCC4(CC3)OCCO4)cc2c1=O)N1CCOCC1	i	nt	nt	nt	nt	nt
CCOc1ccc(Nc2nc(N)c3ccccc3n2)cc1	i	-5.8	i	i	48%	i
CCCCNS(=O)(=O)c1ccc(NC(=O)Cc2ccccc2[N+](=O)[O-])cc1	i	-6	i	i	43%	i
CC(=O)c1sc(NC(=O)C=C(C)C)nc1C	i	i	i	i	nt	nt
Cc1ccccc1C(=O)O/N=C/c1c(N2CCOCC2)n(C)c2ccccc12	i	-15.8	i	i	36.6%	i
S=C(NCCCN1CCOCC1)Nc1cccc(-c2nnc3n2CCCCC3)c1	i	-5.2	i	i	61%	i
O=C(CCc1nnc(-c2ccc3c(c2)OCO3)o1)NC(c1ccccn1)C(F)(F)F (stereo not given)	i	i	i	i	nt	nt
O=C(Nc1ccccc1N1CCOCC1)c1cccc(S(=O)(=O)N2CCOCC2)c1	i	nt	nt	nt	nt	nt
Cc1[nH]n(-c2cccc(Cl)c2)c(=O)c1-c1ccccc1	i	-6.12	i	i	67.5%	i
CC(NC(=O)c1ccc(OC2CCN(Cc3ccccn3)CC2)cc1)c1ccccc1 (stereo not given)	i	-10.1	i	i	-1.0%	i
Cc1ccc(-c2csc3nc(SCC(=O)Nc4ccc(Cl)c(C(=O)O)c4)[nH]c(=O)c23)cc1	i	-5.62	i	i	67.2%	i
CCCCCCCCCCOC(=O)Cn1c(COc2ccccc2)[n+](C)c2ccccc21	i	i	i	i	nt	nt
Cc1oc(C)c(S(=O)(=O)NCc2cccs2)c1C(=O)O	i	i	i	i	nt	nt
Cc1ccc(C(C)NC(=S)NC2CCCCC2)cc1C (stereo not given)	i	-12.3	i	i	22.5%	i
